Inhibition data for 95 compounds are collected here from PubChem BioAssay AID1251 (SRMLSC, 2008).

In all, about 200,000 compounds went through this assay and about 720 (0.36%) were called active. The entries come from a sample that favours actives as a whole. Unmarked numbers belong to inactive results. No stated cut-off is given here; in the data, active means inhibition above about 30%; inactive means the rest, inconclusive results apart.

The experiment in a line: inhibitors of arbovirus infection in cells – cell-based, full library, 10K replicate subset, primary screen (AID 1251). The conditions noted are these: arbovirus infection cell-based antiviral screen, at 10 µM, stronger effect = higher value.
Regarding `Cc1ccc(C(=O)N/C(=C\c2ccco2)C(=O)N2CCSCC2)cc1C`, the inhibition is 4.17%. On to `CN(CC(=O)Nc1ccc(S(=O)(=O)N2CCCC2)cc1)Cc1ccc(Cl)c(Cl)c1`, for which the inhibition is -4.82%. For `CCN(C(=O)COC(=O)c1cc(S(=O)(=O)N2CCc3ccccc32)ccc1OC)C1CCS(=O)(=O)C1` (stereo not given) the value was 7.54%; for `COc1ccc(N2C(=O)C(CC(=O)Nc3ccccc3)N(Cc3ccc(OC)c(OC)c3)C2=O)cc1` (stereo not given), 0.98%. For `CCCc1nc(NCc2ccc3c(c2)OCO3)c2nnn(Cc3ccccc3Cl)c2n1` the value was -16.2%. For `O=C(COc1ccccc1Cl)Nc1ccc(C(=O)c2ccc(C(=O)O)cc2)cc1`, the inhibition is 1.44%.

Consider `O=C(CNCc1ccc(F)cc1)Nc1ccccc1-c1ccccc1`, for which the inhibition is -16.4%. Regarding `O=C(Nc1ccn(Cc2ccccc2)n1)c1cccc(F)c1`, the inhibition is -18.6%. `COc1ccccc1N1CCN(C(=O)c2ccc(Cl)c(S(=O)(=O)N3CCCC3)c2)CC1`: the inhibition is 4.9%. In the case of `CCN(CC)CCNC(=O)c1ccc(NC(=O)c2c(F)cccc2Cl)cc1` it was -4.69%; in that of `CC(=O)Nc1ccc(NC(=O)COc2ccccc2C(=O)Nc2cccc(Cl)c2Cl)cc1`, 33.1% (active).

`COc1ccc2cc(CCl)c(Cl)nc2c1`: the inhibition was -7.11%. In the case of `COc1cccc(-n2c(SCC(=O)c3c[nH]c4ccccc34)nc3ccccc3c2=O)c1` it was 5.13%. In the case of `CCOc1cc(CNCc2ccccn2)ccc1OCC(=O)NC(C)(C)C` it was -2.89%; in that of `Cc1ccc(N2C(=O)C(CC(=O)Nc3cccc(F)c3)N(CCc3ccncc3)C2=O)cc1` (stereo not given), 7.79%; in that of `CCOC(=O)c1ccccc1N1C(=O)C2Sc3[nH]c(=O)sc3C(/C=C/c3ccccc3)C2C1=O` (stereo not given), -0.3%. In the case of `Cc1cc(C)c(NC(=O)c2oc3ccccc3c2COc2ccccc2)c(C)c1` it was 32.5% (active). For `CCOC(=O)C(=Cc1ccccc1OC)C(=O)OCC`, the inhibition was 1.92%. For `O=c1nc(N/N=C/c2ccco2)cn[nH]1` the value was -4.7%; for `COc1ccccc1N1CCN(C(=O)c2cc(-c3ccc(Cl)c(Cl)c3)on2)CC1`, 2.74%; for `Cc1ccc(-c2cc(C(F)(F)F)n3ncc(C(=O)N4CCCCC4c4cccnc4)c3n2)cc1` (stereo not given), -9.25%. For `COc1cc(NC(=O)COc2ccccc2Cl)ccc1NC(=O)C(C)C`, the inhibition is -3.4%. `COc1ccc(/C=N/NC(=O)C(C)N(c2ccc(OC)cc2)S(C)(=O)=O)cc1` (stereo not given): the inhibition was -1.77%. In the case of `Cc1nc(Nc2ccc(S(=O)(=O)N3CCCC3)cc2)c2nnn(Cc3ccccc3)c2n1` it was -12.5%; in that of `CC(=O)c1cc(C#N)c(SCC(=O)C(C)(C)C)nc1C`, -12.4%. For `CCOC(=O)c1oc2ccccc2c1NC(=O)c1cccs1` the value was -1.76%; for `Cc1ccc(Cl)c(NC(=O)CN2CCN(C=O)CC2)c1`, 5.23%; for `CC(C)(C)C(=O)NCCCNc1ccc([N+](=O)[O-])cc1`, 1.95%.

For `CC(=O)NC(NC(=S)Nc1c(C)n(C)n(-c2ccccc2)c1=O)C(Cl)(Cl)Cl` (stereo not given), the inhibition was 7.15%. For `CCOc1ncccc1C(=O)N(C)CC(=O)Nc1ccc(F)cc1` the value was -2.52%; for `Cc1cc2ccccc2n1CCC(=O)O`, 4.57%.

For `CC(=O)N1CCN(S(=O)(=O)c2c(F)cc(F)c(Cl)c2F)CC1`, the inhibition is 6.03%. In the case of `O=c1c2c(ncn1Cc1ccccc1)nc1n2CCC1` it was -1.22%.

Take `COc1ccc(CCNC(=O)/C(C#N)=C2\N=C(NC(=O)c3cccs3)c3ccccc32)cc1`: the inhibition was 1.79%. For `N#Cc1ccc(C(=O)Nc2nc(-c3cccs3)c(C(=O)C(F)(F)F)s2)cc1`, the inhibition was 2.83%. For `Cc1ccc(N(CCC(=O)O)S(=O)(=O)c2cccc(C(F)(F)F)c2)cc1` the value was 5.45%. For `CCOc1cc(NC(=S)NCCCN(C)C)c(OCC)cc1NC(=O)C1CC1` the value was 5.58%. For `CCCCCOc1ccc(CSC2=NCCN2)cc1[N+](=O)[O-]`, the inhibition was -7.5%. Turning to `CCOC(=O)N1CCN(C(=O)Cn2cnc3ccccc3c2=O)CC1`, the inhibition is 4.88%. As for `CCn1c(CSCc2c(Cl)cccc2Cl)n[nH]c1=S`, the inhibition is 10.9%. In the case of `C=CCn1nc(-c2ccccc2)c2c(C)onc2c1=O`, the inhibition was 4.65%. In the case of `O=C(CSc1ncn[nH]1)NCc1ccc2c(c1)OCO2` it was 2.87%; in that of `COc1cc(OC)cc(C(=O)OCC(=O)Nc2sccc2C(N)=O)c1`, 4.53%; in that of `COc1ccccc1N1CCN(Cc2ccc(OC)c3ccccc23)CC1`, 31.9% (active).

On to `CC(=O)c1sc(NC(=O)c2ccc(C)cc2)nc1C`, for which the inhibition is -4.42%. For `CCSc1nnc(NC(=O)c2ccc(C)cc2)s1` the value was 33.2% (active); for `CCOC(=O)Cn1c(N)c(C(=O)OC)sc1=S`, 0.02%. As to `CCn1c(Cc2ccccc2)nnc1SCc1nc2ccccc2c(=O)[nH]1`, the inhibition is 5.28%. In the case of `Cc1ccc(N2CCN(C3=NC(=O)/C(=C\c4cccs4)S3)CC2)cc1` it was 6.43%; in that of `COc1cccc(CNn2cn[nH]c2=S)c1OCc1ccccc1`, -1.17%. Take `C/C(=N\N=C(N)N)c1ccc(Cl)cc1`: the inhibition was -24.2%. Turning to `O=C(c1ccncc1)N1CCN(c2ccc3ccccc3n2)CC1`, the inhibition was 5.37%. For `Cc1nc(Nc2ccc3c(c2)OCCO3)c2nnn(Cc3ccccc3Cl)c2n1` the value was 51.5% (active); for `CSc1ccccc1NC(=O)CN(C)CC(=O)Nc1ccc(Cl)cc1[N+](=O)[O-]`, 9.71%; for `COc1ccc(CCn2ccc(O)c(Cc3ccc(Cl)cc3Cl)c2=O)cc1OC`, 5.76%. Consider `O=C(CN(CC1CCCO1)C(=O)CNS(=O)(=O)c1ccc(F)cc1)NCc1ccco1` (stereo not given), for which the inhibition was 2.42%.

Consider `COC(=O)c1ccc(NC(=O)c2cc(Cl)ccc2OC)cc1`, for which the inhibition was -17.6%. For `CNCC(O)CN1CCN(c2ccccc2OC)CC1` (stereo not given) the value was 3.01%; for `CCOc1ccc(Br)cc1S(=O)(=O)Nc1cccc(S(=O)(=O)N(CC)CC)c1`, 2.51%. For `O=C(COC(=O)C12CC3CC(CC(O)(C3)C1)C2)NC12CC3CC(CC(C3)C1)C2` the value was 5.43%; for `COc1ccccc1C(=O)Nn1c(-c2cccs2)nc2ccccc2c1=O`, -3.21%; for `Cc1c(Cl)cccc1NC(=S)NCc1ccc2c(c1)OCO2`, -9.04%. For `CCC(C)NCCOCCOc1ccc(Br)cc1C` (stereo not given) the value was -28.9%.

`O=C(c1ccc2ccccc2n1)N1CCN(c2ccccc2Cl)CC1`: the inhibition was 36% (active).

As for `CCCCCC(=O)NC(=S)NNC(=O)c1ccc([N+](=O)[O-])cc1`, the inhibition is -18%. In the case of `CCCn1c(N)c(C(=O)CSc2nc3ccccc3c(=O)n2-c2ccc(OC)cc2)c(=O)[nH]c1=O` it was 30.7% (active); in that of `COCC(C)NCc1cc(Br)ccc1OC` (stereo not given), 5.99%.

Take `O=C(Nc1ccn(Cc2ccc(F)cc2)n1)c1ccncc1`: the inhibition was 3.28%.

`CCOC(=O)c1sc(=S)n2c1[nH]c(=O)c1ccc(C(=O)OC)cc12`: the inhibition was 32.4% (active). As for `NC(=O)CC[C@@H]1NC(=O)[C@@H]2CCCN2C(=O)c2cc([N+](=O)[O-])cc(F)c2NCCC[C@@H](C(N)=O)NC1=O`, the inhibition was 8.77%. For `COc1ccc2c(c1)CCC/C2=N\OC(=O)c1ccccc1F` the value was -1.6%. Consider `O=c1[nH]c(CN2CCOCC2)nc2scc(-c3ccccc3)c12`, for which the inhibition is 5.07%. Turning to `CCOC(=O)C1=C(C)NC(=S)NC1c1cccs1` (stereo not given), the inhibition was -5%. In the case of `CN(C)NC(=O)C(NC(=O)c1ccc(N)cc1)C12CC3CC(CC(C3)C1)C2` (stereo not given) it was 5.7%. In the case of `Cc1cc(=O)[nH]c(SCC(N)=O)c1C#N` it was 4.32%. In the case of `CCCCSc1[nH]c(=O)c(C(=O)OCC)cc1C#N` it was 39.8% (active); in that of `COc1cc(NS(=O)(=O)c2ccc(NC(=O)c3ccc(S(=O)(=O)N4CCCCC4)cc3)cc2)ncn1`, -0.14%; in that of `COc1ccccc1N1CCN(CCCCOc2ccc(F)cc2)CC1`, 13.4%. For `COCc1c(C(=O)OCc2c(C)noc2C)oc2ccccc12`, the inhibition was 3.37%. For the compound `CCNC(=S)N1CCN(c2ncccn2)CC1`, the inhibition was -0.7%. For `Cc1cc(C)c2nc(SCC(=O)N(C)C3CCS(=O)(=O)C3)cc(C)c2c1` (stereo not given) the value was -6.1%; for `CCOC(=O)c1sc(=S)n(-c2cccc(OC)c2)c1N`, 0.93%. For `CCn1c(COc2c(C)cccc2C)nnc1SCc1nc2ccccc2c(=O)[nH]1` the value was 0.34%. In the case of `O=C(Nc1ccn(Cc2ccccc2)n1)c1n[nH]c([N+](=O)[O-])c1Cl` it was 50.2% (active); in that of `CCSc1nnc(NC(=O)Cc2ccccc2OC)s1`, 3.03%; in that of `COCCn1c(C)cc(C(=O)CSc2nc3ccccc3c(=O)n2C(C)COC)c1C` (stereo not given), 8.78%.

Turning to `O=C(C1=C[C@H](C2CC2)C[C@H](OCc2ccc(CO)cc2)O1)N1CCN(Cc2ccccc2)CC1`, the inhibition is 4.26%. In the case of `COc1ccc(CCCc2nnc(SCc3nc4ccccc4c(=O)[nH]3)n2C)cc1` it was 31.9% (active); in that of `C/C(CCc1ccccc1)=N\NC(=O)c1ccc(CN2CCOCC2)cc1`, -3.19%.

For the compound `CCCn1c(N)c(C(=O)CSc2nnc(-c3cccnc3)n2-c2ccc(C)cc2C)c(=O)[nH]c1=O`, the inhibition was 6.05%. In the case of `O=C(O)/C=C/c1cn(Cc2ccccc2)nc1-c1cccs1` it was 9.79%; in that of `CN(C)c1ccc(C(CC(=O)O)C(=O)O)cc1` (stereo not given), 2.46%; in that of `CCc1ccc(/C=C2\SC(N3CCOCC3)=NC2=O)cc1`, -6.68%. Regarding `Cc1ccc2nsnc2c1S(=O)(=O)N1CCCC1C(=O)O` (stereo not given), the inhibition was 1.07%.

Take `Cc1cc(C(=O)NNC(=O)CCC2CCCCC2)c(C)o1`: the inhibition is -2.2%.
